Assay results published in PubChem BioAssay AID1159580 (chemical genetic matrix, 2015).
Several values for one entry are separate records, joined by “and”; a condition that tells them apart may be missing. Equal entries are not always repeated. In all, about 5,500 compounds went through this assay and about 2,000 (36%) were called active. Inconclusive results (about 18%) are left out. Rule as the data show it: active = normalized growth mostly below about 0.91 (no sharp cut-off); inconclusive = no clear call, values can overlap the other calls; inactive = mostly above about 0.92. The list shows a part of the results.

Test: chemical genetic growth profiling, strain panel (AID 1159580);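 also: tested at 20 µM; growth read once vehicle control cultures reached saturation at 30 °C; 1 = growth at the plate median or of vehicle wells; lower values mean less growth of the strain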
Settings: S. cerevisiae deletion strains, growth OD

Measured: normalized growth

Nc1ccc(S(=O)(=O)Nc2ncccn2)cc1
inactive: locus YAL013W, strain DEP1, hits give low values 0.982 | locus YAL021C, strain ccr4, hits give low values 0.968 | locus YAL026C, strain drs2, hits give low values 0.986 | locus YAL030W, strain snc1, hits give low values 0.994 | locus YBL061C, strain skt5, hits give low values 0.985 | locus YBR009C, strain hhf1, hits give low values 0.986 | locus YBR021W, strain FUR4, hits give low values 0.992 | locus YBR023C, strain chs3, hits give low values 0.993 | locus YBR171W, strain sec66, hits give low values 0.973 | locus YBR229C, strain ROT2, hits give low values 0.96 | locus YBR231C, strain swc5, hits give low values 1.02 | locus YBR279W, strain paf1, hits give low values 0.995 | locus YCL011C, strain gbp2, hits give low values 0.957 | locus YCL016C, strain dcc1, hits give low values 1.01 | locus YCL029C, strain bik1, hits give low values 0.991 | locus YCL069W, strain vba3, hits give low values 0.954 | locus YCR088W, strain abp1, hits give low values 0.976 | locus YDL005C, strain med2, hits give low values 0.985 | locus YDL035C, strain GPR1, hits give low values 0.979 | locus YDL040C, strain nat1, hits give low values 0.971 | locus YDL074C, strain BRE1, hits give low values 0.969 | locus YDL101C, strain DUN1, hits give low values 0.981 | locus YDL134C, strain PPH21, hits give low values 0.999 | locus YDL185W, strain tfp1, hits give low values 0.988 | locus YDL192W, strain arf1, hits give low values 1 | locus YDR001C, strain nth1, hits give low values 0.965 | locus YDR069C, strain doa4, hits give low values 0.97 | locus YDR101C, strain arx1, hits give low values 1.01 | locus YDR137W, strain rgp1, hits give low values 0.964 | locus YDR150W, strain NUM1, hits give low values 0.985 | locus YDR159W, strain sac3, hits give low values 0.955 | locus YDR162C, strain NBP2, hits give low values 0.996 | locus YDR195W, strain ref2 0.956 | locus YDR297W, strain sur2, hits give low values 0.975 | locus YDR318W, strain mcm21, hits give low values 1 | locus YDR334W, strain swr1, hits give low values 0.935 | locus YDR335W, strain msn5, hits give low values 0.988 | locus YDR388W, hits give low values 0.994 | locus YDR392W, strain spt3, hits give low values 1 | locus YDR502C, strain sam2, hits give low values 1.01 | locus YEL003W, strain gim4, hits give low values 0.991 | locus YEL037C, strain rad23, hits give low values 0.967 | locus YEL061C, strain CIN8 (second series), hits give low values 0.967 | locus YEL061C, strain CIN8, hits give low values 0.988 | locus YER015W, strain faa2, hits give low values 0.994 | locus YER016W, strain bim1, hits give low values 0.968 | locus YER110C, hits give low values 0.968 | locus YER111C, strain swi4, hits give low values 1 | locus YER155C, strain BEM2 (second series), hits give low values 0.989 | locus YER155C, strain BEM2, hits give low values 0.991 | locus YER167W, strain BCK2, hits give low values 0.99 | locus YFR010W, strain ubp6, hits give low values 0.941 | locus YGL078C, strain dbp3, hits give low values 1 | locus YGL086W, strain mad1, hits give low values 0.997 | locus YGL167C, strain pmr1, hits give low values 0.976 | locus YGL173C, strain kem1, hits give low values 0.994 | locus YGL227W, strain vid30, hits give low values 0.995 | locus YGL240W, strain doc1, hits give low values 0.986 | locus YGL248W, strain PDE1, hits give low values 0.978 | locus YGL253W, strain hxk2, hits give low values 0.923 | locus YGR078C, strain PAC10, hits give low values 0.986 | locus YGR135W, strain pre9, hits give low values 0.997 | locus YGR252W, strain gcn5, hits give low values 0.957 | locus YHR013C, strain ard1, hits give low values 0.984 | locus YHR027C, strain rpn1, hits give low values 0.988 | locus YHR030C, strain SLT2, hits give low values 0.999 and 0.97 | locus YHR079C, strain IRE1 (second series), hits give low values 1 | locus YHR079C, strain IRE1, hits give low values 0.979 | locus YHR094C, strain hxt1, hits give low values 0.994 | locus YHR129C, strain ARP1, hits give low values 0.987 | locus YHR142W, strain chs7, hits give low values 0.984 | locus YHR200W, strain rpn10, hits give low values 0.992 | locus YIL066C, strain RNR3, hits give low values 0.984 | locus YIL073C, strain SPO22, hits give low values 1.02 | locus YIL125W, strain kgd1, hits give low values 0.995 | locus YIR030C, strain dcg1, hits give low values 0.997 | locus YJL092W, strain hpr5, hits give low values 0.974 | locus YJL095W, strain BCK1 (second series), hits give low values 0.995 | locus YJL095W, strain BCK1, hits give low values 0.994 and 0.979 | locus YJL115W, strain asf1, hits give low values 0.97 | locus YJL129C, strain trk1, hits give low values 0.984 | locus YJL134W, strain LCB3, hits give low values 0.993 | locus YJL154C, strain vps35, hits give low values 0.969 | locus YJL164C, strain tpk1, hits give low values 0.992 | locus YJL166W, strain qcr8, hits give low values 0.936 | locus YJL168C, strain set2, hits give low values 0.992 | locus YJL187C, strain SWE1 (second series), hits give low values 0.986 | locus YJL187C, strain SWE1, hits give low values 0.974 | locus YJR043C, strain POL32, hits give low values 1.01
